# ± gives the standard deviation. Over roughly 8,200 sequences, “pre-steady-state target cleavage rate” has its median near 0.024; the highest 2% begin near 1.3. The entries come from a sample that favours the highest values as a whole.
# Test system: MIWI (PIWIL1) piRISC loaded with L1MC piRNA (30 nt)
# Assay: pre-steady-state target cleavage rate (min^-1); MIWI and MILI are mouse PIWI proteins and EfPiwi is from a freshwater sponge; tags in brackets are library labels; higher = faster piRNA-guided slicing of the target
# Conditions: guide: L1MC piRNA 5'p-UAACUAAAUACUAUGCAAGCUGUAGGUCCU
# In short: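 With or without 500 nM GTSF1 partner protein, 1 nM active affinity-purified piRISC carrying one synthetic guide was mixed with 0.1 nM transcribed, DNA-blocked target RNA library in HEPES–potassium acetate buffer at 33 °C for 0–8 or 0–960 min. Uncleaved targets were sequenced and normalised to depth and to weakly complementary targets, three trials were pooled, and k3 was capped at 0.0001 min^-1. The pre-steady-state cleavage rate came from a burst-and-steady-state fit.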
# [1] = auxiliary factor: 500 nM mouse GTSF1
# [2] = auxiliary factor: none (no GTSF1)
Sequence,pre-steady-state target cleavage rate [1],pre-steady-state target cleavage rate [2]
AGGUACCUACAGCUUGCAUAGUAUUUAGUUA,1.35 ± 0.21,0.481 ± 0.15
UCGACCUACAGCUUGCAAUCUAUUUAGAAA,0.129 ± 0.033,–
AGGACCUACAGCUUGGAUAGUAUUUAGUAA,1.02 ± 0.063,0.0552 ± 0.012
UCCUGGUACAGAUUGCAUAGUAUUUAGUUA,0.58 ± 0.071,0.0178 ± 0.0046
UGGACCUUCAGCUUGGAUAGUAUUUAGUUA,1.59 ± 0.068,0.0597 ± 0.011
UCGACCUACAGCUUGCAUAGUAUUUAGUUU [g2:g28:cont:t1U],1.75 ± 0.067,0.158 ± 0.033
UCCUGGAUGACUUGCAUAGUAUUUAGUUA,0.412 ± 0.03,0.0206 ± 0.0053
UCGACCUACAGCUUGGAUAGUAUUUAGAUA,0.444 ± 0.05,0.0181 ± 0.0047
UCCUGCUACAGCUUGCAUAGUGUUUAGUUA,0.648 ± 0.045,0.0278 ± 0.0045
UCCUGGAACAGCUUGCAAAGUAUUUUCAAA,0.0876 ± 0.018,0.00328 ± 0.002
UCCACCAACAGCUUGCUUAGUAUUUAGUUA,1.31 ± 0.061,0.026 ± 0.0061
UGGACCUACAGCUUGUAUAGUAUUUAGUUA,1.77 ± 0.11,0.0563 ± 0.012
UCCUGGAACAGCUUCCAUAGUAUUAAGUUA,0.0095 ± 0.0047,–
UCCACGAUCAGCUUGCAUAGUAUUUAGAAA,0.444 ± 0.044,0.00814 ± 0.0028
UCGAGCAACAGCUUGCAUAGUAUUUAGUUA,1.29 ± 0.044,0.076 ± 0.013
UCGAGCUACAGCAUGCAUAGUAUUUAGUUA,1.19 ± 0.054,0.0332 ± 0.0062
UGGACCUACAGCUUGCUAGUAUUUAGUUA,0.0515 ± 0.013,0.00386 ± 0.0022
UCCUGCAUCAGCUUGCAUAGUAUUUAGUUA,1.2 ± 0.066,0.0666 ± 0.014
UCCACCUUACAGCUUGCAUAGUAUUUAGUUA,1.03 ± 0.043,0.0654 ± 0.013
UCCUCCUACUGCUAGCAUAGUAUUUAGUUA,0.871 ± 0.033,0.0164 ± 0.0031

Sequence,pre-steady-state target cleavage rate [1],pre-steady-state target cleavage rate [2]
AGGACCAUACAGCUUGCAUAGUAUUUAGUUA,1.06 ± 0.051,0.0829 ± 0.013
UCCACCUACAGCUUGCAUAGUAUUUAGUUG [g2:g27:cont:t1G],0.399 ± 0.047,0.0371 ± 0.0065
UCCUCCUCAGCUUGCAUAGUAUUUAGUUA,1.05 ± 0.027,0.0482 ± 0.009
UGGACCUACAGCUUGCAUAGUAUAUAGUUA,0.892 ± 0.062,0.0341 ± 0.0087
UCGAGCUUCAGCUUGCAUAGUAUUUAGUUA,1.12 ± 0.046,0.0555 ± 0.0099
UCCUGGAUCAGCUUGCAUAGUAUUUAGUAA,0.96 ± 0.047,0.0287 ± 0.0064
UGCACCUACAGCUUGCAUAGUAUUUACUUA,0.46 ± 0.056,0.0724 ± 0.017
UCCUGGAACAGCUUGCUAUGUAUUUAGUAA,0.0313 ± 0.0087,0.00333 ± 0.002
UCGUCCUAGAGCUUGCAUAGUAUUUAGUUA,0.957 ± 0.041,0.0436 ± 0.0072
UCCUGGAUGUCCUUGCUAUGUAUUUAGUAA,0.00637 ± 0.0038,–
UCCUCCUACAGCUUGCAUAGUUAUUAGAAA,0.0862 ± 0.022,–
UGGACCAACAGCUAGCAUAGUAUUUAGUUA,1.36 ± 0.059,0.0347 ± 0.0073
UCGACCUACAACUUGCAUAGUAUUUAGUUA,1.33 ± 0.041,0.0746 ± 0.015
UCCUGCUACAGCUUGGAAAGUAUUUAGUUA,0.903 ± 0.053,0.00754 ± 0.0024
UCGACCUACAGGUUGCAUAGUAUUUACUUA,0.296 ± 0.04,0.025 ± 0.0051
UCCACCUACAGCUUGCAUAGUAUUUACUUA,0.378 ± 0.044,0.0369 ± 0.0085
UCGACCAUACAGCUUGCAUAGUAUUUAGUUA,0.86 ± 0.039,0.0901 ± 0.015
UCCACCUACAGCUUGCAUAGUAAAUAGUUA,0.426 ± 0.039,0.00722 ± 0.0018
UCCACCUACAGGUUGCAUAGUAUUUACAAA,0.336 ± 0.052,–
UCCUGGAUGUCCUUGCAUAGUAUUUAGCUUA,0.0471 ± 0.0091,0.00476 ± 0.0022

Sequence,pre-steady-state target cleavage rate [1],pre-steady-state target cleavage rate [2]
UGCACCUACAGGUUGCAUAGUAUUUAGUUA,0.859 ± 0.15,0.0244 ± 0.0052
UCCUGGAACAGCUUGCAUAGUACUUUAGUUA,0.472 ± 0.036,0.00827 ± 0.0032
UCGACCUACUGCUUGGAUAGUAUUUAGUUA,1.67 ± 0.068,0.0575 ± 0.0089
UGGACGUACAGCUUGCAUAGUUUUUAGUUA,0.35 ± 0.015,0.0389 ± 0.0097
UCCUGGAUCUAGCUUGCAUAGUAUUUAGUUA,0.86 ± 0.04,0.0445 ± 0.011
UCGUCCUACAGCUUGCAUAGUAAUUAGUUA,0.874 ± 0.027,0.0282 ± 0.006
UCCUGGAUGUCGAACGUAACUAUUUACUUA,< 0.0001,–
AGGACCUUCUGCUUGCAUAGUAUUUAGUUA,1.24 ± 0.042,0.082 ± 0.015
UCCUGCUACAGCUUGCAUAGUAUUUAGUUA [g2:g25:cont:t1A],0.864 ± 0.042,0.0585 ± 0.01
UCCACCUACAGCUACGAUAGUAUUUAGUUA,0.121 ± 0.016,–
UCCUGGUACAGCUUGCAAUGUAUUUAGAAA,0.0194 ± 0.0063,–
UCCAACCUACAGCUUGCAUAGUAUUUAGUUA,1.05 ± 0.037,0.055 ± 0.0073
UCCUGGAUGAGCUUGCAUAGUAUUUAUUUA,0.267 ± 0.055,0.025 ± 0.0077
UCGACCUAACAGCUUGCAUAGUAUUUAGUUA,1.15 ± 0.069,0.0849 ± 0.017
UGGACCUAGUGCUUGCAUAGUAUUUAGUUA,0.979 ± 0.061,0.0419 ± 0.0095
UCGUCCUACACCUUGCAUAGUAUUUAGUUA,0.986 ± 0.045,0.0586 ± 0.0084
UCCUCCUUCAGCUUGCAAAGUAUUUAGUUA,1.16 ± 0.041,0.0323 ± 0.0072
UCCUGGAUGUGCUUGCAUAGUAAUUUGUUA,0.0171 ± 0.0079,0.00536 ± 0.0029

# Reference: the supplement of paper PMC10338343
